Here are results for 14 compounds from PubChem BioAssay (NCI).

The panel holds about 83,000 compounds, 20% with a hit somewhere; the sample as a whole holds those more often.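 96-well plates, one dose, 48 hours. Percent growth reported; active if below 10.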 A number with no mark means an inactive call. The source made the active and inactive calls.

Among the test systems are EKVX NSCLC; SN12C renal; UO-31 renal; TK-10 renal; ACHN renal; CAKI-1 renal; A498 renal; CCRF-CEM leukemia; MOLT-4 leukemia; SR leukemia.
Common to all, as to assay: NCI-60 one-dose screen, 48 h (100 = growth as untreated, 0 = no growth, -100 = all killed)
Holding throughout (details): 10 µM unless noted

For `COC(=O)[C@]12CC[C@@H](C)[C@H](C)[C@@H]1C1=CC[C@@H]3[C@@]4(C)C[C@@H](OC(=O)c5ccco5)[C@H](O)[C@@](C)(CO)[C@@H]4[C@H](O)C[C@@]3(C)[C@]1(C)CC2`, the growth in the experiment with EKVX NSCLC is -91.9% (active); in the experiment on SN12C renal, -77.2% (active); in the experiment with UO-31 renal it was -89.6% (active); in the experiment on TK-10 renal, -87.9% (active); with ACHN renal, -95% (active); in the experiment with CAKI-1 renal it was -98.3% (active). In addition, the growth was -94.5% (active) in the experiment with A498 renal, -87.3% (active) in the experiment on CCRF-CEM leukemia, -75.5% (active) in the experiment on MOLT-4 leukemia and -91% (active) in the experiment on SR leukemia.

For `COc1cccc(CCC2C(=O)CCCC2=O)c1`, the growth is 116% in the experiment on EKVX NSCLC; 106% with SN12C renal; 84.3% with UO-31 renal; 115% in the experiment with TK-10 renal; 103% with ACHN renal; 106% with CAKI-1 renal. Also, the growth in the experiment on A498 renal is 131%; with CCRF-CEM leukemia, 102%; with MOLT-4 leukemia, 92.1%; in the experiment with SR leukemia, 99.1%.

In the case of `O=C(Nc1cccc2ccccc12)c1cc2c(cc1Br)OCO2`, the growth with EKVX NSCLC was 92.9%; with SN12C renal, 107%; in the experiment with UO-31 renal, 99.2%; with TK-10 renal, 172%; in the experiment with ACHN renal, 94.2%; in the experiment with CAKI-1 renal it was 101%. In addition, the growth with A498 renal was 126%; in the experiment on CCRF-CEM leukemia it was 94.7%; with MOLT-4 leukemia, 91.5%; in the experiment on SR leukemia it was 71.5%.

In the case of `Clc1cc(Cl)c(OCC#CI)cc1Cl`, the growth in the experiment on EKVX NSCLC is 98.8%; in the experiment with SN12C renal, 53.7%; in the experiment with UO-31 renal it was 38.4%; in the experiment with TK-10 renal, 69.8%; in the experiment on ACHN renal, 2.93% (active); with CAKI-1 renal, 15.7%. Also, the growth in the experiment on A498 renal was 119%; with CCRF-CEM leukemia, 27.8%; in the experiment on MOLT-4 leukemia, 41.5%; in the experiment with SR leukemia it was 11.4%.

With `CCS(=O)(=O)OCCCl`, the growth in the experiment with EKVX NSCLC is 105%; with SN12C renal, 102%; in the experiment with UO-31 renal, 68.3%; in the experiment with TK-10 renal it was 97.7%; in the experiment with ACHN renal it was 99.3%; with CAKI-1 renal, 104%. Further, the growth in the experiment on A498 renal was 101%; in the experiment with CCRF-CEM leukemia it was 84.7%; in the experiment on MOLT-4 leukemia, 89.8%; in the experiment with SR leukemia it was 137%.

In the case of `COc1ccc(OC)c(NC(=O)c2cc3oc4ccccc4c3cc2O)c1`, the growth was 75.9% in the experiment with EKVX NSCLC; 95% in the experiment with SN12C renal; 79.8% in the experiment with UO-31 renal; 135% with TK-10 renal; 98.7% in the experiment on ACHN renal; 74.7% in the experiment on CAKI-1 renal. Further, the growth with A498 renal is 121%; in the experiment with CCRF-CEM leukemia, 99.4%; in the experiment with MOLT-4 leukemia it was 117%; in the experiment on SR leukemia, 127%.

Turning to `Cc1cccc(Cl)c1NC(=O)c1ccc2nc(NC(=O)NC3CC(C)(C)NC(C)(C)C3)sc2c1`, the growth was 94.5% in the experiment on EKVX NSCLC; 56.5% in the experiment on SN12C renal; 88.7% with UO-31 renal; 80.2% in the experiment with TK-10 renal; 94.9% in the experiment with ACHN renal; 92% with CAKI-1 renal. In addition, the growth in the experiment with A498 renal was 89%; in the experiment with CCRF-CEM leukemia, 87.7%; in the experiment with MOLT-4 leukemia, 70%; in the experiment with SR leukemia, 95.6%.

With `CC(=O)c1ccc2c3c(n(C)c2c1)CCCC3`, the growth was 88.3% with EKVX NSCLC; 97.2% with SN12C renal; 112% in the experiment on UO-31 renal; 85.4% in the experiment with TK-10 renal; 105% with ACHN renal; 102% in the experiment on CAKI-1 renal. Also, the growth with A498 renal is -76.1% (active); in the experiment with CCRF-CEM leukemia it was 86.6%; in the experiment on MOLT-4 leukemia, 76.5%; with SR leukemia, 92.1%.

For the compound `[O-]/[N+](=C\C=C\c1ccccc1)c1ccccc1`, the growth is 100% in the experiment with EKVX NSCLC; 106% with SN12C renal; 97.4% in the experiment on UO-31 renal; 144% in the experiment with TK-10 renal; 108% with ACHN renal; 103% with CAKI-1 renal. Besides, the growth was 96.9% in the experiment with A498 renal, 88% with CCRF-CEM leukemia, 85.1% in the experiment on MOLT-4 leukemia and 73% in the experiment on SR leukemia.

For the compound `COc1ccc(C2=NNC(c3cc(Cc4ccc(O)c(C5CC(c6ccc(OC)cc6)=NN5)c4)ccc3O)C2)cc1` (stereo not given), the growth in the experiment on EKVX NSCLC is 30.9%; with SN12C renal, 52.1%; in the experiment on UO-31 renal, -2.57% (active); with TK-10 renal it was 45.5%; in the experiment with ACHN renal, 46.3%; in the experiment on CAKI-1 renal, -30.5% (active). Also, the growth in the experiment with A498 renal is 103%; in the experiment on CCRF-CEM leukemia, 11.6%; in the experiment on MOLT-4 leukemia, 18.4%; in the experiment with SR leukemia, 16%.

On to `O=C(C=C=Nc1ccccc1)C(=O)N=C=Cc1ccccc1`, for which the growth in the experiment on EKVX NSCLC is 72.6%; with SN12C renal it was 77.7%; in the experiment with UO-31 renal, -51.3% (active); in the experiment on TK-10 renal, -20.3% (active); in the experiment with ACHN renal it was -58.3% (active); with CAKI-1 renal, 17.7%. In addition, the growth with A498 renal was 102%; with CCRF-CEM leukemia, -35.5% (active); with MOLT-4 leukemia, -16.3% (active); with SR leukemia it was 3.67% (active).

As for `COc1cc(/C=C2\COc3ccc(O)cc3C2=O)cc(OC)c1`, the growth is 94.8% in the experiment with EKVX NSCLC; 21.7% in the experiment with SN12C renal; 63.1% with UO-31 renal; 93.6% with TK-10 renal; 48.9% in the experiment with ACHN renal; 68.4% with CAKI-1 renal. For the same compound, the growth is 101% in the experiment with A498 renal, -0.953% (active) with CCRF-CEM leukemia, 31.3% with MOLT-4 leukemia and 3.36% (active) in the experiment with SR leukemia.

Turning to `CC(C)C/C(=N\NC(=O)c1ccncc1)c1cc(Cl)ccc1O`, the growth with EKVX NSCLC was 25.7%; in the experiment with SN12C renal it was 26.3%; with UO-31 renal it was 10.9%; in the experiment on TK-10 renal, 15.4%; with ACHN renal, 13.3%; in the experiment with CAKI-1 renal, 3.32% (active). Also, the growth was 49.5% with A498 renal, 7.99% (active) with CCRF-CEM leukemia, 3.56% (active) with MOLT-4 leukemia and 6.34% (active) with SR leukemia.

`COc1cc(/C=C/c2nnc(-c3cc(-c4ccccc4)n[nH]3)o2)cc(OC)c1OC`: the growth was 102% with EKVX NSCLC; 99.5% with SN12C renal; 80% in the experiment with UO-31 renal; 123% with TK-10 renal; 91.3% with ACHN renal; 89.4% in the experiment on CAKI-1 renal. Besides, the growth in the experiment with A498 renal was 105%; in the experiment on CCRF-CEM leukemia it was 75.9%; with MOLT-4 leukemia it was 69%; with SR leukemia it was 86.4%.
